Results taken from PubChem BioAssay (NCI).
“And” between values parts separate entries of the source, which are not always exact repeats. Equal values may be shown once. Compounds without any hit were thinned out: in the full panel of roughly 83,000, 20% have a hit.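 Cells were grown in 96-well plates and exposed to the test compound at a single concentration for 48 hours; results are reported as percent growth, with values below 10 considered active.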 The source made the active and inactive calls.

system: HL-60(TB) leukemia; experiment: NCI-60 one-dose screen, 48 h (100 = growth as untreated, 0 = no growth, -100 = all killed); details: 10 µM unless noted

SMILES	growth
Cc1ccc(S(=O)(=O)OCCN(CCOS(=O)(=O)c2ccc(C)cc2)c2c[nH]c(=O)[nH]c2=O)cc1	99.2% (inactive)
N#CSCC1CC(O)(c2ccccc2)C(c2ccccc2)C(c2ccc(F)cc2)O1 (stereo not given)	-24.7% (active)
NCc1c(O)ccc2ccccc12	102% (inactive)
N#CC1=C(N)Oc2c(sc3c(Br)cccc23)C1c1ccc(F)cc1 (stereo not given)	-25.6% (active)
Fc1cc2c(cc1Cl)N(c1ncnc3ccc(-c4ccc5n[nH]nc5c4)cc13)CC2	69.3% (inactive)
COCCCNc1nc(NC(=O)c2ccc(F)cc2C)cc(-c2cccnc2)n1	106% (inactive)
O=C(Nc1cccc(Cl)c1)Nc1cccc(Cn2c(=O)[nH]c3ccc(Oc4ncccn4)cc3c2=O)c1	45.3% (inactive)
Nn1c(Nc2ccc(S(=O)(=O)Nc3ncccn3)cc2)nnc(/C=C/c2c(O)ccc3ccccc23)c1=O	86.1% (inactive)
CCNC(=S)NN	100% (inactive)
O=S(=O)(Nc1ccccc1)c1ccc(C2CC3(Cl)C(Cl)=C(Cl)C2(Cl)C3(Cl)Cl)cc1 (stereo not given)	13% (inactive)
O=c1cc(-c2ccccc2)oc2cc(OCc3cn(Cc4ccc(F)cc4)nn3)cc(O)c12	104% [100 µM] (inactive)
CCOC(=O)c1cc(C)[nH]c(=O)c1C#N	121% (inactive)
CCC(=O)Oc1ccc(/C(=C(/C)Cc2cccc(OC)c2)c2ccc(OCCN(C)C)cc2)cc1	91.3% (inactive)
CN(C)C1CCN(C(=O)c2ccc(NC(=O)Nc3ccc(-c4nc(N5CCOCC5)nc(N5CCOCC5)n4)cc3)cc2)CC1	1.8% [2.5 µM] (active)
Cn1nccc1Nc1nccc(-c2ccn([C@H](CO)c3ccc(Cl)c(F)c3)c(=O)c2)n1	57.1% (inactive)
CCOc1ccc2cc(-c3nn(CC4CCNCC4)c4ncnc(N)c34)ccc2c1	98.1% (inactive) and 19.7% (inactive)
CC(C)(C)c1ccc(S(=O)(=O)Oc2ccc3c4c(c(=O)oc3c2)CCCCC4)cc1	52% (inactive)
Cc1c(C(=O)NCc2ccccc2)[n+](=O)c2cc(F)ccc2n1[O-]	189% (inactive)
CC#Cc1nc2ccccc2c(=O)[nH]1	11.4% (inactive)
CCCCOc1nc2ccccc2cc1/C=C/c1cc(/C=C/c2cc3ccccc3nc2OCCCC)n(-c2ccccc2)n1	97.5% (inactive)

SMILES	growth
O=C(/C=C/c1ccco1)c1ccc(Nc2nc(Nc3ccc(F)cc3)nc(Nc3ccc(Cl)cc3)n2)cc1	-93.7% (active)
COc1ccc(/C(C)=C(/c2ccc(OCCCN(C)C)cc2)c2ccc(OC(=O)Cc3ccccc3)cc2)cc1	72% (inactive)
COC1=CC(c2ccc[nH]2)=N/C1=C\c1[nH]c(C)c(C(=O)OCc2ccccc2)c1C	-8.78% (active)
O=S(=O)(O)c1ccc(Cl)c(Cl)c1	106% (inactive)
Cn1cc(-c2csc(-c3cn(CCCN4CCCCC4)c4ccc(F)cc34)n2)c2cccnc21	56.3% (inactive)
CCCCCCC1(C)NCCO1 (stereo not given)	91.2% (inactive)
N#Cc1c(-c2ccc(Cl)cc2)cc(-c2cc3ccccc3o2)nc1SCC(=O)c1ccc(Cl)cc1	123% (inactive)
Cc1ccc(N(CC2=NCCN2)c2cccc(O)c2)cc1	105% (inactive)
Nc1cc2ccccc2c(O)c1O	4.42% (active)
C[C@]12CC[C@@H]3c4ccc(O)c([N+](=O)[O-])c4CC[C@H]3[C@@H]1CCC2=O	93.7% (inactive)
O=C1/C(=C/c2ccc([N+](=O)[O-])cc2)Oc2ccc(O)cc21	86.1% (inactive)
CC(=O)Nc1ccc(S(N)(=O)=O)cc1	101% (inactive)
CCCCC1(CC)COC(CCC)OC1 (stereo not given)	115% (inactive)
Oc1c(Cl)cc(Cl)cc1C=NCC1CCC(CN=Cc2cc(Cl)cc(Cl)c2O)CC1 (stereo not given)	73.9% (inactive)
Cn1c([N+](=O)[O-])cnc1/C=C1\Oc2ccc(Cl)cc2C1=O	-2.57% (active)
O=C(Cn1c(=O)ccn(CCCCCCCCOc2ccc(Br)cc2)c1=O)Nc1ccc(Oc2ccc(Cl)cc2)cc1	48.7% (inactive)
CC(=O)N(N=Nc1ccccc1)c1cccc2ccccc12	116% (inactive)
CCNC(=S)NNC(=O)c1cc2ccc1CCc1ccc(cc1)CC2	100% (inactive)
CCCCCCCCCCCC(=O)NCCCN(C)C	83.7% (inactive)
OB1OCc2cc(/C=C/c3cccc(C(F)(F)F)c3)ccc21	-6.49% (active)
